Measurements published in PubChem BioAssay AID1159580 (chemical genetic matrix, 2015).
Hit rate of the full screen: of about 5,500 compounds, about 2,000 (36%) were called active. Not shown: some 18% with an inconclusive outcome. Cut-off read from the data, not from the text of the source: active = normalized growth mostly below about 0.91 (no sharp cut-off); inconclusive = no clear call, values can overlap the other calls; inactive = mostly above about 0.92. Some of the results follow.

Assay: chemical genetic growth profiling, strain panel (AID 1159580);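 note: tested at 20 µM; growth read once vehicle control cultures reached saturation at 30 °C; 1 = growth at the plate median or of vehicle wells; lower values mean less growth of the strain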
Settings: growth OD
[1] = S. cerevisiae deletion strains, locus YBR021W, strain FUR4, active compounds read low
[2] = S. cerevisiae deletion strains, locus YBR229C, strain ROT2, active compounds read low
[3] = S. cerevisiae deletion strains, locus YCL029C, strain bik1, active compounds read low
[4] = S. cerevisiae deletion strains, locus YDL035C, strain GPR1, active compounds read low
[5] = S. cerevisiae deletion strains, locus YDL074C, strain BRE1, active compounds read low
[6] = S. cerevisiae deletion strains, locus YDL101C, strain DUN1, active compounds read low
[7] = S. cerevisiae deletion strains, locus YDL134C, strain PPH21, active compounds read low
[8] = S. cerevisiae deletion strains, locus YDL185W, strain tfp1, active compounds read low
[9] = S. cerevisiae deletion strains, locus YDL192W, strain arf1, active compounds read low
[10] = S. cerevisiae deletion strains, locus YDR101C, strain arx1, active compounds read low
[11] = S. cerevisiae deletion strains, locus YDR162C, strain NBP2, active compounds read low
[12] = S. cerevisiae deletion strains, locus YDR318W, strain mcm21, active compounds read low
[13] = S. cerevisiae deletion strains, locus YDR388W, active compounds read low
[14] = S. cerevisiae deletion strains, locus YDR502C, strain sam2, active compounds read low
[15] = S. cerevisiae deletion strains, locus YEL061C, strain CIN8, active compounds read low
[16] = S. cerevisiae deletion strains, locus YER110C, active compounds read low
[17] = S. cerevisiae deletion strains, locus YER155C, strain BEM2, active compounds read low
[18] = S. cerevisiae deletion strains, locus YER167W, strain BCK2, active compounds read low
[19] = S. cerevisiae deletion strains, locus YGL078C, strain dbp3, active compounds read low
[20] = S. cerevisiae deletion strains, locus YGL086W, strain mad1, active compounds read low
[21] = S. cerevisiae deletion strains, locus YGL248W, strain PDE1, active compounds read low
[22] = S. cerevisiae deletion strains, locus YGR135W, strain pre9, active compounds read low
[23] = S. cerevisiae deletion strains, locus YGR252W, strain gcn5, active compounds read low
[24] = S. cerevisiae deletion strains, locus YHR079C, strain IRE1 (second series), active compounds read low
[25] = S. cerevisiae deletion strains, locus YHR094C, strain hxt1, active compounds read low
[26] = S. cerevisiae deletion strains, locus YHR129C, strain ARP1, active compounds read low
[27] = S. cerevisiae deletion strains, locus YHR200W, strain rpn10, active compounds read low
[28] = S. cerevisiae deletion strains, locus YIL066C, strain RNR3, active compounds read low
[29] = S. cerevisiae deletion strains, locus YIL073C, strain SPO22, active compounds read low
[30] = S. cerevisiae deletion strains, locus YIL125W, strain kgd1, active compounds read low
[31] = S. cerevisiae deletion strains, locus YIR030C, strain dcg1, active compounds read low
[32] = S. cerevisiae deletion strains, locus YJL095W, strain BCK1, active compounds read low
[33] = S. cerevisiae deletion strains, locus YJL134W, strain LCB3, active compounds read low
[34] = S. cerevisiae deletion strains, locus YJL168C, strain set2, active compounds read low
[35] = S. cerevisiae deletion strains, locus YJL187C, strain SWE1 (second series), active compounds read low
[36] = S. cerevisiae deletion strains, locus YJR075W, strain HOC1, active compounds read low
[37] = S. cerevisiae deletion strains, locus YKL068W, active compounds read low
[38] = S. cerevisiae deletion strains, locus YKL085W, strain MDH1 (second series), active compounds read low
[39] = S. cerevisiae deletion strains, locus YKL085W, strain MDH1, active compounds read low
[40] = S. cerevisiae deletion strains, locus YKR001C, strain vps1, active compounds read low
[41] = S. cerevisiae deletion strains, locus YLR039C, strain RIC1, active compounds read low
[42] = S. cerevisiae deletion strains, locus YLR058C, strain SHM2, active compounds read low
[43] = S. cerevisiae deletion strains, locus YLR102C, strain apc9, active compounds read low
[44] = S. cerevisiae deletion strains, locus YLR268W, strain sec22, active compounds read low
[45] = S. cerevisiae deletion strains, locus YLR330W, strain CHS5, active compounds read low
[46] = S. cerevisiae deletion strains, locus YLR371W, strain rom2, active compounds read low
[47] = S. cerevisiae deletion strains, locus YLR418C, strain cdc73, active compounds read low
[48] = S. cerevisiae deletion strains, locus YML016C, strain PPZ1, active compounds read low
[49] = S. cerevisiae deletion strains, locus YML032C, strain rad52, active compounds read low
[50] = S. cerevisiae deletion strains, locus YML124C, strain tub3, active compounds read low
[51] = S. cerevisiae deletion strains, locus YMR078C, strain ctf18, active compounds read low
[52] = S. cerevisiae deletion strains, locus YMR223W, strain ubp8, active compounds read low
[53] = S. cerevisiae deletion strains, locus YMR263W, strain SAP30, active compounds read low
[54] = S. cerevisiae deletion strains, locus YMR307W, strain GAS1, active compounds read low
[55] = S. cerevisiae deletion strains, locus YNL067W, strain RPL9B, active compounds read low
[56] = S. cerevisiae deletion strains, locus YNL233W, strain BNI4, active compounds read low
[57] = S. cerevisiae deletion strains, locus YNL250W, strain rad50, active compounds read low
[58] = S. cerevisiae deletion strains, locus YNL271C, strain bni1, active compounds read low
[59] = S. cerevisiae deletion strains, locus YNL298W, strain CLA4, active compounds read low
[60] = S. cerevisiae deletion strains, locus YNL307C, strain MCK1, active compounds read low
[61] = S. cerevisiae deletion strains, locus YNR052C, strain pop2, active compounds read low
[62] = S. cerevisiae deletion strains, locus YOL006C, strain TOP1, active compounds read low
[63] = S. cerevisiae deletion strains, locus YOL012C, strain htz1
[64] = S. cerevisiae deletion strains, locus YOL147C, strain pex11, active compounds read low
[65] = S. cerevisiae deletion strains, locus YOR061W, strain CKA2, active compounds read low
[66] = S. cerevisiae deletion strains, locus YOR069W, strain VPS5, active compounds read low
[67] = S. cerevisiae deletion strains, locus YOR136W, strain idh2, active compounds read low
[68] = S. cerevisiae deletion strains, locus YOR144C, strain elg1, active compounds read low
[69] = S. cerevisiae deletion strains, locus YOR184W, strain ser1, active compounds read low
[70] = S. cerevisiae deletion strains, locus YOR316C, strain cot1, active compounds read low
[71] = S. cerevisiae deletion strains, locus YPR119W, strain clb2, active compounds read low
[72] = S. cerevisiae deletion strains, locus YPR141C, strain kar3, active compounds read low
[73] = S. cerevisiae deletion strains, locus YPR163C, strain tif3, active compounds read low
[74] = S. cerevisiae deletion strains, locus YPR167C, strain met16, active compounds read low
[75] = S. cerevisiae deletion strains, strain wtn01, active compounds read low
[76] = S. cerevisiae strains, strain wild type, active compounds read low

Measured: normalized growth

COc1cc2c(cc1OC)C1C(=O)c3c(OC)cc4c(c3OC1CO2)CCC(C)(C)O4 (configuration not stated)
inactive: S. cerevisiae deletion strains, locus YAL013W, strain DEP1, active compounds read low 1.01 | [1] 1.02 | [2] 1.02 | [3] 0.987 | [4] 1 | [5] 1.03 | [6] 1.03 | [7] 1.02 | [8] 0.988 | [9] 0.983 | [10] 0.984 | S. cerevisiae deletion strains, locus YDR150W, strain NUM1, active compounds read low 1.02 | [11] 1.06 | [12] 0.988 | [13] 0.99 | [14] 0.997 | [15] 1.01 | [16] 0.985 | [17] 1.02 | [18] 1.01 | [19] 0.981 | [20] 0.975 | [21] 1.02 | S. cerevisiae deletion strains, locus YGR078C, strain PAC10, active compounds read low 1.03 | [22] 1.01 | S. cerevisiae deletion strains, locus YGR229C, strain SMI1, active compounds read low 1.01 | [23] 0.948 | S. cerevisiae deletion strains, locus YHR030C, strain SLT2, active compounds read low 1.01 | [24] 0.988 | [25] 0.987 | [26] 1.01 | [27] 0.993 | [28] 1.02 | [29] 0.948 | [30] 0.983 | [31] 0.985 | [32] 1.01 | [33] 1.01 | [34] 0.979 | [35] 1.02 | S. cerevisiae deletion strains, locus YJR043C, strain POL32, active compounds read low 1 | [36] 1.01 | S. cerevisiae deletion strains, locus YKL009W, strain mrt4, active compounds read low 0.999 | [37] 0.983 | [38] 0.978 | [39] 0.978 | S. cerevisiae deletion strains, locus YKL190W, strain CNB1, active compounds read low 1.02 | [40] 0.961 | [41] 0.964 | [42] 1.02 | [43] 0.992 | S. cerevisiae deletion strains, locus YLR262C, strain YPT6, active compounds read low 0.994 | [44] 0.972 | [45] 1.01 | S. cerevisiae deletion strains, locus YLR342W, strain FKS1 (second series), active compounds read low 0.981 | [46] 0.988 | [47] 1 | [48] 1.02 | [49] 0.966 | [50] 0.99 | [51] 0.979 | [52] 0.973 | [53] 1.03 | [54] 0.99 | [55] 1.03 | S. cerevisiae deletion strains, locus YNL128W, strain TEP1, active compounds read low 1.02 | S. cerevisiae deletion strains, locus YNL153C, strain GIM3, active compounds read low 1.03 | [56] 1.04 | [57] 0.968 | [58] 0.981 | [59] 1 | [60] 0.969 | S. cerevisiae deletion strains, locus YNL322C, strain KRE1, active compounds read low 1.02 | [61] 0.976 | [62] 1.04 | [63] 0.96 | [64] 0.988 | [65] 1.02 | [66] 1.01 | [67] 0.981 | [68] 0.994 | [69] 0.95 | [70] 0.98 | S. cerevisiae deletion strains, locus YPL055C, strain LGE1, active compounds read low 1.05 | S. cerevisiae deletion strains, locus YPL241C, strain CIN2, active compounds read low 1.01 | [71] 0.983 | [72] 0.966 | [73] 0.976 | [74] 0.983 | [75] 0.997 | [76] 1

COc1cc2c(cc1OC)C1C(=O)c3c(O)cc4c(c3OC1CO2)C=CC(C)(C)O4 (configuration not stated)
active: [40] 0.718
inactive: [1] 1.01 | [2] 1 | [3] 1.01 | [4] 0.965 | [5] 0.962 | [6] 1.01 | [7] 0.985 | [8] 1.01 | [9] 0.98 | [10] 1.02 | [11] 1 | [12] 0.995 | [13] 1 | [14] 1.03 | [15] 0.989 | [16] 1.02 | [17] 1.02 | [18] 1 | [19] 1.03 | [20] 1.02 | [21] 1.01 | [22] 1.06 | [23] 1.03 | [24] 1.01 | [25] 1.02 | [26] 0.991 | [27] 1.01 | [28] 0.981 | [29] 1.08 | [30] 1.02 | [31] 1.03 | [32] 1.01 | [33] 0.998 | [34] 1 | [35] 0.997 | [36] 0.999 | [37] 1.01 | [38] 1.01 | [39] 1.01 | [41] 0.871 | [42] 0.977 | [43] 1.02 | [44] 1.01 | [45] 0.987 | [46] 1.02 | [47] 0.988 | [48] 1.01 | [49] 1.02 | [50] 1.03 | [51] 1.03 | [52] 1.01 | [53] 1.01 | [54] 0.949 | [55] 1.01 | [56] 1.01 | [57] 1.05 | [58] 1.03 | [59] 1.01 | [60] 1.02 | [61] 1.03 | [62] 0.933 | [63] 1.33 | [64] 0.999 | [65] 0.987 | [66] 1.01 | [67] 1 | [68] 1.01 | [69] 1.01 | [70] 1.01 | [71] 1.03 | [72] 1.03 | [73] 1 | [74] 1.03 | [75] 1.01 | [76] 0.932
